Screening results as filed in PubChem BioAssay.
The list is not random: actives were taken first. Their share in the collection is about 4.9%.
SKKanGAS inh = inhibitors of SKKanGAS S. pyogenes growth in kanamycin (SK-promoter or general growth effect); BacTiter-Glo, 6 h; inhibition, % at 7.5 µM; 300,000 compounds, 1.3% hits; AID 1662;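 active means mean replicate score, as percent of positive control median, at least 50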;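 further: strain carries kanamycin resistance gene driven by streptokinase promoter and grows in 40 µg/ml kanamycin; loss of luminescence reflects streptokinase promoter inhibition or plain growth inhibition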
TIM10 inh = TIM10 yeast growth inhibition. inhibition, % at 10 µM. S. cerevisiae TIM10 strain growth, BacTiter-Glo luminescence, 24 h. 330,000 compounds, 1.4% hits;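 active means inhibition of 40% or more at the single tested concentration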;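 further: wild-type TIM10 isogenic control strain grown at permissive 25 °C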
tim23-1 inh = tim23-1 yeast growth inhibition; inhibition, % at 20 µM; 330,000 compounds, 1.3% hits; S. cerevisiae tim23-1 growth, BacTiter-Glo luminescence, 24 h; AID 463212;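 active means growth inhibition of the mutant yeast at or above 50%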;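 further: temperature-sensitive mutant grown at 25 °C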
NALP1 inh = blocks the NALP1 inflammasome reconstituted in yeast; S. cerevisiae NALP1/ASC/caspase-1 growth, X-gal OD620, 72 h; inhibition, % at 10 µM; 280,000 compounds, 0.61% hits; AID 2071; in the data active means inhibition mostly above about 24%, no sharp cut-off; inactive means mostly below about 32%
NALP3 yeast inh = NALP3 inhibition in yeast | Yeast reconstituted NLRP3/ASC/caspase-1, beta-gal luminescence, 24 h | inhibition, % at 10 µM | 330,000 compounds, 0.39% hits;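 active means inhibition of 50% or more; inactive means inhibition below 50%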
tim10-1 inh = growth inhibitors of tim10-1 mutant yeast; S. cerevisiae tim10-1 ts strain growth, BacTiter-Glo, 24 h; 330,000 compounds, 2.2% hits; inhibition, % at 20 µM;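 active means inhibition of at least 40%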;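 further: mutant grown at 25 °C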
tim10-1 conf = tim10-1 yeast growth inhibition, confirmed; shares compounds with tim10-1 inh; S. cerevisiae tim10-1 ts strain growth, BacTiter-Glo, 24 h; inhibition, % at 20 µM; 7,400 compounds, 56% hits;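 active means inhibition of yeast growth at or above a set limit in either of two repeat tests at 20 µM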;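 further: tim10-1 mutant grown at permissive 25 °C to find synthetic lethal compounds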
Hits are given with their value; n = inactive; x = no result given.

SMILES | SKKanGAS inh | TIM10 inh | tim23-1 inh | NALP1 inh | NALP3 yeast inh | tim10-1 inh | tim10-1 conf
COc1ccc(OC)c(-c2cc(C3CCN(c4cc(Cl)nc(N)n4)CC3)[nH]n2)c1 | n | n | n | n | n | n | x
COc1ccccc1NS(=O)(=O)c1cccc(C(=O)N2CCN(C(=O)c3ccco3)CC2)c1 | x | n | n | x | n | n | x
Cc1ccc(S(=O)(=O)CCc2nnc(NC(=O)c3ccccn3)s2)cc1 | n | n | n | n | n | 44 | n
CC(=O)Nc1nc2ccccc2n1Cc1ccccc1C | n | n | n | n | n | 46 | n
Cc1ccc(N2C(=O)CC(SCC(=O)Nc3ccc(S(N)(=O)=O)cc3)C2=O)cc1 (stereo not given) | n | n | n | n | n | n | x
CCOc1ccc(OCC)c(S(=O)(=O)N2CCCCC2C)c1 (stereo not given) | n | n | n | n | n | 43 | n
O=c1cc(-c2ccccc2F)nc(-c2ccccc2F)o1 | n | n | n | x | n | n | x
c1ccc(CCc2nc(-c3ccccc3)no2)cc1 | n | n | n | n | n | n | x
Cc1ccnc(SCCn2c(N3CC(C)CC(C)C3)nc3c2c(=O)n(C)c(=O)n3C)n1 (stereo not given) | n | n | n | n | n | 44 | n
N#C/C(=N\Nc1cccc2ccccc12)c1nnc2n1CCCCC2 | n | n | n | n | n | 40 | n
N/C(=N\OC(=O)Cc1ccc([N+](=O)[O-])cc1)c1cccc(Br)c1 | n | n | n | n | n | 58 | 50
CC(NC(=O)c1ccccc1Br)c1nnc(SCC(=O)NC2=NCCS2)n1C (stereo not given) | n | n | n | n | n | n | x
Cc1ccc(C2CC2C(=O)NNC(=S)Nc2ccc(Cl)cc2)cc1 (stereo not given) | n | n | n | n | n | 46 | n
CCc1nc(N2CCN(C(=O)c3ccco3)CC2)c2c3c(sc2n1)CCCC3 | n | n | n | n | n | n | x
Cc1ccc(S(=O)(=O)N2CCCCC2CCNC(=O)C(=O)NCc2ccco2)cc1 (stereo not given) | n | n | n | x | n | 42.3 | n
N#Cc1c(N)nc(SCC(=O)C23CC4CC(CC(C4)C2)C3)c(C#N)c1-c1ccc(Cl)cc1 | n | n | n | n | n | 45 | 43
COc1cc(OC)c(OC)cc1/C=N/n1c(-c2n[nH]c3c2CCC3)n[nH]c1=S | n | n | n | n | n | n | x
O=C(NCC(c1cccs1)N1CCOCC1)c1cc([N+](=O)[O-])cc([N+](=O)[O-])c1 (stereo not given) | n | n | n | n | n | 42 | n
O=C(C[n+]1ccccc1)N/N=C/c1ccccc1F | n | n | n | n | n | n | x
Cc1ccnc(NC(=S)N2CCN(c3cccc(C(F)(F)F)c3)CC2)c1 | 68 | n | n | n | n | 43 | n
COc1ccc(-n2cc(CN(C)C(C)c3ccncn3)c(-c3cccc(F)c3)n2)cc1 (stereo not given) | n | n | n | n | n | n | x
Cc1ccc(CN2CCC(Oc3cccc(C(=O)NCc4cccnc4)c3)CC2)o1 | n | n | n | n | n | n | x
Cc1nnc(C)n1/N=C/c1ccc(O)cc1 | n | n | n | n | n | n | x
CCCC[C@@H]1CNC(=S)N1CCC12CC3CC(CC(C3)C1)C2 | n | n | n | n | n | 41.5 | n
COc1ccccc1NC(=S)NCCc1ccc(Cl)cc1 | n | n | n | n | n | n | x
SMILES | SKKanGAS inh | TIM10 inh | tim23-1 inh | NALP1 inh | NALP3 yeast inh | tim10-1 inh | tim10-1 conf
O=C1CC[C@@H](OCc2ccccc2)CCN1CC[C@H](Sc1ccccc1)c1ccccc1 | n | n | n | n | n | n | x
CSc1ncccc1C(=O)OCC(=O)NC1CC1 | x | n | n | x | n | n | x
CCc1ccc(NC(=S)N(Cc2ccccc2)Cc2ccccn2)cc1 | n | n | n | n | n | 48 | 35
CCOC(=O)C1CCN(S(=O)(=O)c2cccc(-c3cn4ccccc4n3)c2)CC1 | n | n | n | n | n | n | x
Cc1cccc(C)c1NC(=O)CCCN1C(=O)C(c2ccccc2)Oc2cccnc21 (stereo not given) | n | n | n | n | n | n | x
COc1ccccc1Nc1nc(-c2ccc3c(c2)NC(=O)CO3)cs1 | n | n | n | n | n | n | x
